Measurements: the supplement of paper PMC5940239

Key:
[1] = tested on: Madurella mycetomatis MM55; experiment: percent growth relative to solvent control; higher = less inhibition, active = 20 or less; settings: 100 µM; 7 days
[2] = tested on: Madurella mycetomatis MM55; settings: 7 days
[3] = tested on: Madurella mycetomatis MM55; experiment: IC90; higher = less potent; settings: 7 days

**Q.** How did the percent growth [1] turn out when `CC(=O)NCC1CN(c2ccc(-c3ccc(CO)cc3)c(F)c2)C(=O)O1` (stereo not given) was run?
**A.** Its percent growth is 112% (inactive).

**Q.** How did the IC50 [2] turn out when `COc1ccc(C(=N)N)cc1-c1cn(-c2ccc(C(=N)N)cc2)nn1` was run?
**A.** Its IC50 is 56.6 µM.

**Q.** And the IC90 [3]?
**A.** The IC90 was 89.2 µM.

**Q.** And the percent growth [1]?
**A.** Its percent growth is -3.41% (active).

**Q.** With `O=C(Nc1cnc2ccccc2c1)c1cccc(-n2cnnn2)c1` as the compound, how does the percent growth [1] read?
**A.** The percent growth was 94.2% (inactive).

**Q.** With `O=C(COc1cccc(F)c1)Nc1nc(-c2ccccn2)cs1` as the compound, how does the IC50 [2] read?
**A.** The IC50 was 8.85 µM.

**Q.** And the IC90 [3]?
**A.** The IC90 was 16.1 µM.

**Q.** What about the percent growth [1] of the same compound?
**A.** Its percent growth is 0.599% (active).

**Q.** `Nc1ccc2ncnc(Nc3ccc(OCc4cccc(F)c4)c(Cl)c3)c2c1` was tested. Which percent growth [1] did it give?
**A.** The percent growth was 92.1% (inactive).

**Q.** How did the IC50 [2] turn out when `Cc1cc(C)n(-c2ccc(NC(=O)C3CCN(Cc4cnc(C)s4)CC3)cc2)n1` was run?
**A.** The IC50 was 48.8 µM.

**Q.** And the IC90 [3]?
**A.** The IC90 was 92.5 µM.

**Q.** And the percent growth [1]?
**A.** The percent growth was 1.64% (active).

**Q.** How did the IC50 [2] turn out when `CN(C)c1cc(NC(=O)Nc2ccccc2)c2ccccc2n1` was run?
**A.** Its IC50 is 14.2 µM.

**Q.** And the IC90 [3]?
**A.** The IC90 was 59.1 µM.

**Q.** And the percent growth [1]?
**A.** The percent growth was 8.07% (active).

**Q.** With `CC(c1cc(Cl)cc(Cl)c1)N(C)c1ncc2c(N)nc(N)nc2n1` (stereo not given) as the compound, how does the IC50 [2] read?
**A.** The IC50 was 46.5 µM.

**Q.** What about the IC90 [3] of the same compound?
**A.** The IC90 was 90.7 µM.

**Q.** And the percent growth [1]?
**A.** Its percent growth is 5.31% (active).

**Q.** How did the IC50 [2] turn out when `Nc1nccc2ccc(-c3ccc4nccn4c3)cc12` was run?
**A.** Its IC50 is 53.9 µM.

**Q.** And the IC90 [3]?
**A.** The IC90 was 89.2 µM.

**Q.** And the percent growth [1]?
**A.** Its percent growth is -2.88% (active).

**Q.** With `CC(C)n1ncc2c(C(=O)NCC(c3cccs3)N3CCOCC3)cc(-c3ccccc3)nc21` (stereo not given) as the compound, how does the percent growth [1] read?
**A.** Its percent growth is 76% (inactive).

**Q.** How did the IC50 [2] turn out when `CC(C)(C(=O)Nc1ccc(F)cc1)n1cc(-c2ccccc2F)cn1` was run?
**A.** Its IC50 is 56.2 µM.

**Q.** What about the IC90 [3] of the same compound?
**A.** The IC90 was 96.1 µM.

**Q.** And the percent growth [1]?
**A.** The percent growth was 6.9% (active).

**Q.** With `CS(=O)(=O)c1ccc(C(=O)N(CC2CCCO2)c2nc3ccccc3s2)cc1[N+](=O)[O-]` (stereo not given) as the compound, how does the percent growth [1] read?
**A.** Its percent growth is 110% (inactive).

**Q.** For `COc1ccc(-c2nnc3ccc(-c4cccc(C(C)C)c4)cn23)cc1OC`, which IC50 [2] is on record?
**A.** Its IC50 is 40.6 µM.

**Q.** What about the IC90 [3] of the same compound?
**A.** Its IC90 is 86.2 µM.

**Q.** And the percent growth [1]?
**A.** Its percent growth is 2.59% (active).

**Q.** `CC(C)NCC(=O)Nc1cccc(C(=O)Nc2cccc(C(F)(F)F)c2)c1` was tested. Which IC50 [2] did it give?
**A.** Its IC50 is 62 µM.

**Q.** What about the IC90 [3] of the same compound?
**A.** Its IC90 is 93.7 µM.

**Q.** And the percent growth [1]?
**A.** The percent growth was 2.17% (active).

**Q.** With `FC(F)(F)c1nnc2ccc(Cl)nn12` as the compound, how does the percent growth [1] read?
**A.** The percent growth was 116% (inactive).

**Q.** For `Clc1cccc(CO[C@H]2CCc3ccccc3[C@@H]2n2ccnn2)c1`, which percent growth [1] is on record?
**A.** Its percent growth is 64.8% (inactive).

**Q.** `CCNC(=O)C(C)Nc1nc(-c2cccnc2)nc2sc(C)c(C)c12` (stereo not given) was tested. Which percent growth [1] did it give?
**A.** Its percent growth is 90.4% (inactive).

**Q.** Which percent growth [1] does the source give for `Nc1ncc(-c2ccc(C(F)(F)F)nc2)cc1-c1ccc(C(F)(F)F)nc1` here?
**A.** Its percent growth is 94.5% (inactive).

**Q.** With `CC1(C)Cc2c(c(N3CCOCC3)nc3snc(Br)c23)CO1` as the compound, how does the percent growth [1] read?
**A.** The percent growth was 78.9% (inactive).

**Q.** For `CC(=O)Nc1ccc(NC(=O)c2cc(-c3cc(Cl)ccc3O)[nH]n2)cc1`, which percent growth [1] is on record?
**A.** Its percent growth is 155% (inactive).

**Q.** What does the source list for `CC(C)(C)n1nc(Cc2ccc(F)c(Cl)c2)c2c(N)ncnc21`?
**A.** IC50 [2]: 62 µM; IC90 [3]: 93 µM; percent growth [1]: 1.18% (active)

**Q.** What does the source list for `O=C(c1cc2ccccc2o1)N1CCN(Cc2ccc3c(c2)OCO3)CC1`?
**A.** IC50 [2]: 45.1 µM; IC90 [3]: 87.5 µM; percent growth [1]: 3.51% (active)

**Q.** How did the IC50 [2] turn out when `O=C1N(Cc2cc3ccccc3s2)CC2CN(Cc3ccccc3)CCN12` (stereo not given) was run?
**A.** The IC50 was 57.6 µM.

**Q.** And the IC90 [3]?
**A.** Its IC90 is 91.8 µM.

**Q.** What about the percent growth [1] of the same compound?
**A.** Its percent growth is 0.636% (active).

**Q.** With `c1ccc(-c2nc(NC3CCCCC3)cc(C3CC3)n2)nc1` as the compound, how does the IC50 [2] read?
**A.** The IC50 was 10.3 µM.

**Q.** And the IC90 [3]?
**A.** The IC90 was 18.8 µM.

**Q.** And the percent growth [1]?
**A.** Its percent growth is 2.69% (active).

**Q.** How did the IC50 [2] turn out when `CCCCOC(=O)Nc1cc2nc(C3CCCCC3)[nH]c2cc1N1CCCC1` was run?
**A.** Its IC50 is 11.6 µM.

**Q.** What about the IC90 [3] of the same compound?
**A.** Its IC90 is 18.4 µM.

**Q.** What about the percent growth [1] of the same compound?
**A.** Its percent growth is 7.67% (active).

**Q.** How did the IC50 [2] turn out when `COc1cncc(-c2cncc(N3CCN(c4ccncc4)CC3)n2)c1` was run?
**A.** The IC50 was 28.2 µM.

**Q.** And the IC90 [3]?
**A.** Its IC90 is 52.1 µM.

**Q.** And the percent growth [1]?
**A.** The percent growth was -0.286% (active).

**Q.** How did the percent growth [1] turn out when `Cc1cc2ccccc2n1CC(=O)N1CC(C(=O)N2CCCCC2)Oc2ccccc21` (stereo not given) was run?
**A.** Its percent growth is 82.1% (inactive).

**Q.** With `Cc1ccc2nc(Cl)c(CNCc3cccs3)cc2c1` as the compound, how does the IC50 [2] read?
**A.** Its IC50 is 37.5 µM.

**Q.** What about the IC90 [3] of the same compound?
**A.** The IC90 was 54.5 µM.

**Q.** What about the percent growth [1] of the same compound?
**A.** Its percent growth is -0.463% (active).

**Q.** With `Cc1ccc2[nH]c(C3CCCNC3)c(-c3ccncc3)c2c1` (stereo not given) as the compound, how does the IC50 [2] read?
**A.** The IC50 was 52.1 µM.

**Q.** What about the IC90 [3] of the same compound?
**A.** The IC90 was 89.4 µM.

**Q.** And the percent growth [1]?
**A.** The percent growth was 0.356% (active).

**Q.** `O=C(c1ccc(F)cc1)N(CCNc1ccccc1)c1ccccc1` was tested. Which IC50 [2] did it give?
**A.** Its IC50 is 66.8 µM.

**Q.** And the IC90 [3]?
**A.** The IC90 was 100 µM.

**Q.** And the percent growth [1]?
**A.** The percent growth was 6.35% (active).

**Q.** Which IC50 [2] does the source give for `OCc1ccc(-c2cncc(Nc3cccc(Cl)c3)c2)cc1` here?
**A.** The IC50 was 63.6 µM.

**Q.** What about the IC90 [3] of the same compound?
**A.** Its IC90 is 98.2 µM.

**Q.** What about the percent growth [1] of the same compound?
**A.** Its percent growth is 7.76% (active).

**Q.** Which IC50 [2] does the source give for `Cc1ncc(-c2ccnc(Nc3ccc(S(C)(=O)=O)cc3)n2)n1C(C)C` here?
**A.** Its IC50 is 65.9 µM.

**Q.** And the IC90 [3]?
**A.** Its IC90 is 96.9 µM.

**Q.** And the percent growth [1]?
**A.** The percent growth was 6.23% (active).

**Q.** For `CC(Oc1ccccc1)C(=O)Nc1nc(-c2ccccn2)cs1` (stereo not given), which IC50 [2] is on record?
**A.** The IC50 was 10.1 µM.

**Q.** And the IC90 [3]?
**A.** The IC90 was 18.5 µM.

**Q.** And the percent growth [1]?
**A.** The percent growth was 1.36% (active).
